NPC1 promoter act – qHTS Assay for NPC1 Promoter Activators | Huh7 NPC1 promoter luciferase reporter, 24 h | Potency, µM (doses to about 9.22 µM), hits mostly activators | hit rate 2.4% among 320,000; note: nearly all actives have a fitted effect of over 60% in size
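Stably transfected Huh7 (NPC1 promoter→luciferase), 1500 cells/well in Opti-MEM + 10% FBS, 2 h settle, then compound 24 h at 37 °C. Luminescence after 10 min with Amplite reagent.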
FLuc modulator – qHTS profiling assay for firefly luciferase inhibitor/activator using purifed enzyme and Km concentrations of substrates (counterscreen for miR-21 project) | Luciferin 4-monooxygenase (Photinus pyralis), P08659 | purified FLuc, Km substrates, luminescence inhibition | Potency, µM (top dose mostly 57.5 µM), hits mostly inhibitors | hit rate 6.9% among 360,000 | AID 588342, 2011; note: nearly all actives have a fitted effect of over 55% in size
Target sequence (P08659 whole entry, looked up): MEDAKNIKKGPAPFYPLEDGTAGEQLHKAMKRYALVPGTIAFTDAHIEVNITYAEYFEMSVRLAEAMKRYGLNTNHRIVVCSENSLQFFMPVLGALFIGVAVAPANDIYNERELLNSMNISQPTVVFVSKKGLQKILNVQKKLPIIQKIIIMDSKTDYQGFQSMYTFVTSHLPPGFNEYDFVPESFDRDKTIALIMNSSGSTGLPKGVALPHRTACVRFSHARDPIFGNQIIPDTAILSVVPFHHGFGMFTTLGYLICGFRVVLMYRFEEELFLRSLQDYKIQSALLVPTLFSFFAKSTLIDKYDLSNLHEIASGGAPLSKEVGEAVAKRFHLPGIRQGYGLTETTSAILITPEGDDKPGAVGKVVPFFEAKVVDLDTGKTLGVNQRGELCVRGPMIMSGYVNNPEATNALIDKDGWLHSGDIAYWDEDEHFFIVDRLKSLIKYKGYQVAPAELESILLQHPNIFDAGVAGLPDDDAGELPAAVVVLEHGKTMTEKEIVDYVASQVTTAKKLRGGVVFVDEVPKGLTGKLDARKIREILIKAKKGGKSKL
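Biochemical qHTS of compounds, final roughly 60 µM downward over six points, against 10 nM purified firefly luciferase using Km concentrations of substrates (10 uM D-luciferin, 10 uM ATP) in Tris acetate pH 7.5 buffer; luminescence output.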
SMN2 splice up – qHTS Assay for Enhancers of SMN2 Splice Variant Expression; HEK293 SMN2-luciferase splicing reporter, luminescence, 30-36 h; Potency, µM (titrated, usually from 46.1 µM), hits mostly activators; hit rate 2.8% among 210,000; note: nearly all actives have a fitted effect of over 55% in size
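HEK293 cells carry an SMN2 […]–luciferase reporter in which exon 7 inclusion puts luciferase in frame. Cells were plated 10-12 h before compound addition, then incubated 30-36 h at 37C. ONE-Glo luminescence was read; sodium butyrate at 4.5 mM final served as control.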
Rab9 prom act – qHTS Assay for Rab9 Promoter Activators. Huh7 Rab9 promoter-luciferase reporter, luminescence, 24 h. hit rate 2.8% among 320,000. Potency, µM (series often up to 9.22 µM), actives largely listed as activators; note: nearly all actives have a fitted effect of over 60% in size
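Cells were plated at 1500 per well in reduced-serum medium with 10% FBS and left 2 h. Compound in DMSO was then added for 24 h at 37 °C. Reporter signal was read by luminescence after 10 min with luciferase detection reagent.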
ELG1 DNA repair – qHTS screen for small molecules that inhibit ELG1-dependent DNA repair in human embryonic kidney (HEK293T) cells expressing luciferase-tagged ELG1 | hit rate 2.3% among 330,000 | AID 504467, 2011 | HEK293T ELG1-luciferase reporter, luminescence, 16 h; DNA damage induced by 5-fluorouridine | Potency, µM (top dose mostly 46.1 µM), hits mostly inhibitors; note: nearly all actives have a fitted effect of over 55% in size
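Step one: seed 2,000 cells per well. Step two: pin-transfer compound or DMSO alongside 5-fluorouridine. Step three: incubate 16 hr, 37 °C, 5% CO2. Step four: add ONE-Glo, wait 30 min, read luminescence.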
ELG1 genotoxic – qHTS screen for small molecules that induce genotoxicity in human embryonic kidney (HEK293T) cells expressing luciferase-tagged ELG1; Potency, µM (doses to about 46 µM), hits mostly activators; AID 504466, 2011; hit rate 1.3% among 330,000; HEK293T ELG1-luciferase reporter, luminescence, 16 h; note: nearly all actives have a fitted effect of over 60% in size
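HEK293T cells expressing luciferase-tagged ELG1 were treated with compound or DMSO for 16 hr at 37°C. Luciferase activity was then read after 30 min with ONE-Glo at room temperature; rising signal flags genetic stress.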
Numbers stand for hits; i = inactive; ? = inconclusive; nt = no result given; [ ] = another dose, or the depositor's remark. A selection: hits, their analogues and other compounds. The true share with any hit is near 9.2%. Calls come from the whole dose curve; as a rule, active = well fitted curve in the direction sought with a large enough effect; inconclusive = small, poorly fitted or top-dose-only effect, or another doubt; inactive = no such curve, though single readings can be large; an effect the other way counts as inactive or inconclusive.

SMILES | NPC1 promoter act | FLuc modulator | SMN2 splice up | Rab9 prom act | ELG1 DNA repair | ELG1 genotoxic
COCCNC(=O)CN1C(=O)NC2(CCCc3cc(OC)ccc32)C1=O (configuration not stated) | i | i | nt | i[1.84 µM] | i | i
Nc1c(C(=O)c2ccccc2)sc2snc(SCC(=O)c3ccccc3)c12 | i | 7.57µM | i | i | i | i
COC(=O)CC1c2ccccc2C=C(/C=C/c2ccc3c(c2)OCO3)N1C(=O)OC (configuration not stated) | nt | nt | i[9.22 µM] | nt | nt | nt
Cc1cc(C)cc(-n2c(C)cc(/C=N/NC(=O)CSc3ncccn3)c2C)c1 | i | i | i | i | i | i
O=C(N/N=C/c1cccc2nccnc12)c1ccccc1O | i | 11µM | nt | i | i | i
Fc1cccc2sc(Nc3nc4cc5c(cc4s3)OCCO5)nc12 | 4µM | 1.2µM | ? | 0.71µM | ? | 1.2µM
O=C(Nc1ccccc1)Nc1nccs1 | i | 24µM | ? | i | ? | i
Cc1cc(NC(=O)c2cccs2)cc(-c2nc3cc(Cl)ccc3o2)c1O | nt | i | i | nt | nt | nt
Nc1c(C(=O)Nc2ccc3c(c2)OCCO3)nnn1Cc1ccc(Br)cc1 | 1.6µM | ? | nt | 1.1µM | ? | ?
CN(C)CCNc1ncnc2c1sc1nc(-c3ccccc3)c3c(c12)CCCC3 | i | i | nt | i | ? | i
O=C(OCc1ccccc1)/C(=C/c1cccc2ccccc12)NC(=O)c1ccccc1 | i | i | i | i | i | i
CCCCc1nc2cc(C(=O)N3CCCCC3C(=O)OC)ccc2o1 (configuration not stated) | ? | 15µM | nt | 2.8µM | ? | ?
[O-]/[N+](=C\c1cccc(Br)c1)c1ccccc1 | i | 23.9µM | i | i | i | i
O=C(Nc1ccsc1C(=O)O)c1ccccc1Cl | i | ? | nt | i | i | i
COc1ccc(-c2noc(C)c2-c2ccc3ccccc3n2)c(O)c1 | i | i | i | i | ? | i
CC(COc1ccccc1)N1CCC(CO)(Cc2ccccc2)CC1 (configuration not stated) | i | i | nt | i | i | i
O=c1cc(-c2ccccc2)nc2nc(CCc3ccccc3)[nH]n12 | i | ? | i | i | i | i
CCC(C)[C@H]1CNCCN1CCC12CC3CC(CC(C3)C1)C2 (some centres not stated) | i | i | nt | i | ? | i
COCC(C)n1c(C)cc(C(=O)CSc2nnc(Nc3ccccc3F)s2)c1C (configuration not stated) | i | 17µM | i | i | ? | i
CCN(Cc1ccccc1)C(=O)Cn1c(=O)n(-c2ccc(Cl)c(Cl)c2)c(=O)c2c(C)c(C(=O)N(C)C)sc21 | nt | i | nt | nt | nt | nt
N#CC1=C(N)Oc2c(ccc3cccnc23)C1c1ccccc1 (configuration not stated) | i | i | nt | i | 13µM | i
CC(C)N=C1NN=C(c2ccc(F)cc2)CS1 | 0.56µM | 9.5µM | 14µM | 0.5µM | ? | i
Cc1cc(C)n(CC(O)Cn2c3ccccc3c3ccccc32)n1 (configuration not stated) | i | i | 13µM | i | ? | i
CC(C)Cc1ccc(-c2cc(=O)[nH][nH]2)cc1 | i | 17µM | i | i | i | i
Cc1ccnc(SCc2cc(=O)c(OC(=O)c3ccc(Cl)c([N+](=O)[O-])c3)co2)n1 | i | i | i | i | 20.6µM | i
SMILES | NPC1 promoter act | FLuc modulator | SMN2 splice up | Rab9 prom act | ELG1 DNA repair | ELG1 genotoxic
O=C(NCC1CC1(Cl)Cl)Nc1ccc(Cl)c(Cl)c1 (configuration not stated) | ? | 17µM | nt | ? | ? | i
COc1cccc(/C=N/Nc2nc(N3CCCC3)nc(N3CCCC3)n2)c1O | i | ? | i | i | 15µM | i
COc1ccc2cc(CNc3ccc(C)cc3)c(=O)n(CC(=O)Nc3cccc(C(F)(F)F)c3)c2c1 | nt | i | nt | nt | nt | nt
CC1(C)COC(c2coc3ccccc3c2=O)OC1 | i | 17µM | ? | i | ? | ?
CN(c1ccccc1)S(=O)(=O)c1cccc(NC(=O)Cn2cnc3ccccc3c2=O)c1 | i | i | i | i | ? | i
CC(C)(C)c1cc(N2CCOCC2)n2ncc(-c3ccc(Cl)cc3)c2n1 | i | ? | nt | i | ? | i
O=C1NC[C@@H](c2ccccc2)OC(=O)[C@H](Cc2ccc(F)cc2)C/C=C\C[C@@H]1CC(=O)N(CCO)Cc1ccccc1 | nt | nt | nt | nt | i | i
Cc1ccccc1CSc1nc2cccnc2n1Cc1ccc(C(=O)NC2CC2)cc1 | nt | 6µM | nt | nt | nt | nt
Cc1ccc2[nH]c(=O)c3cc(C(=O)N4CCN(c5ccccc5F)CC4)sc3c2c1 | nt | i | i | nt | nt | nt
CN(C)S(=O)(=O)c1cccc(COC(=O)Cc2c(F)cccc2Cl)c1 | i | i | nt | i | i | i
O=C(Nc1ccc(Cl)cn1)c1ccccc1F | nt | 4.3µM | 16µM | nt | nt | nt
COc1cc2ccccc2cc1C(=O)Nc1cc(C)ccn1 | ? | 12µM | nt | 3.2µM | ? | ?
COc1ccc(/C=C/C(=O)Nn2cnnc2)cc1 | i | 15.1µM | i | i | i | i
COC(=O)c1ccccc1NC(=O)Nc1cc(C(C)(C)C)on1 | 2µM | i | nt | 0.89µM | ? | 16µM
CCOC(=O)c1sc(NC(=O)CNCc2cccnc2)c(C(=O)OCC)c1C | i | i | i | i | i | i
O=c1cc(-c2ccccc2Cl)oc2cccc(O)c12 | i | i | i | i | i | i
Cc1occc1C(=O)Nc1cccc(C(F)(F)F)c1 | i | i | i | i | i | i
COc1ccc2[nH]c(C)c(CCN(Cc3cccs3)C(=S)Nc3cccc(F)c3)c2c1 | i | i | i | i | 16µM | i
CC(C)c1nnc(NC(=O)c2cc3ccccc3o2)s1 | ? | 6.7µM | nt | 2µM | ? | ?
COc1ccc(C(=O)Nc2ccc3oc(Cc4ccc(Cl)cc4)nc3c2)cc1OC | i | i | i | i | 21µM | i
C(=Nc1cccc2c(N=Cc3ccco3)cccc12)c1ccco1 | i | i | i | i | i | i
CCn1cnc2cc(NCc3cccs3)ccc21 | ? | ? | ? | i | ? | ?
CN1CCCN(C(=O)c2cc(-c3cccc4ccccc34)nc3ccccc23)CC1 | i | i | nt | i | i | i
Cc1ccc(NC(=O)c2cc3c(s2)CCCC3)cc1 | 3.16µM | 5.36µM | 12.6µM | 1.41µM | ? | ?

High-throughput results (PubChem BioAssay)
